Inconclusive results are not listed. A call without a number means that no potency is given here. Activity calls are given as the source filed them. Calls follow the shape of the full dose curve.

17 compounds from PubChem BioAssay AID2320 (National Center for Advancing Translational Sciences (NCATS), 2010) can be followed below.
Potency is read from the fitted curve at half-maximal effect.

A short description of the experiment: A qHTS for Small Molecule Inhibitors of Shiga Toxin (Confirmatory). Also: nearly all actives have a fitted effect of over 75% in size. To be noted: Cell-based Shiga toxin protection reporter assay; series mostly up to 38.3 µM. For orientation: Quantitative high-throughput screening tests each substance at several concentrations.
With `O=C(NC1CCCCC1)c1cccc(S(=O)(=O)N2CCCCC2)c1`, the Potency result was “inactive”.

Turning to `Cc1cccc(N2CCN(C(=O)Cc3ccc(Br)cc3)CC2)c1C`, the Potency was 14.2 µM (active).

For the compound `Cc1cccc(NC(=O)CCN2C(=O)c3ccccc3S2(=O)=O)c1C`, the Potency was 20 µM (active).

Turning to `COC(=O)c1ccc(-c2ncc(-c3cccc4ccccc34)o2)cc1`, the Potency was 7.11 µM (active).

In the case of `Cc1c(C(=O)Nc2nc3ccccc3[nH]2)oc2ccc(Br)cc12`, the Potency was 11.3 µM (active).

For `Cc1nn(C2CCCCC2)c(N)c1-c1ccccc1`, the Potency result was “inactive”.

Regarding `COc1ccc(C(=O)CC(=O)C(=O)Nc2ccc(C)cc2Cl)cc1`, the Potency entry is “inactive”.

For `CCN1CCN(Cc2c(O)ccc3c(=O)c(-c4ccc(OC)c(OC)c4)c(C(F)(F)F)oc23)CC1`, the Potency entry is “inactive”.

Regarding `Cc1c(NC(=O)c2ccc3c(c2)OCO3)cccc1-c1nc2ccccc2o1`, the Potency is 20 µM (active).

For `CC1CCC/C=C/C2CC(O)CC2C(O)/C=C/C(=O)O1` (configuration not stated), the Potency is 0.565 µM (active).

Take `CSc1nc2ccc(N3C(=O)C4CCCCC4C3=O)cc2s1` (configuration not stated): the Potency entry was “inactive”.

As for `CCc1ccccc1NC(=O)Cn1nnc(-c2cccs2)n1`, the Potency result was “inactive”.

For `Cc1cc(C)c2c(n1)SCC(=O)N2CC(=O)Nc1ccc(C)c(C)c1`, the Potency is 0.449 µM (active).

On to `CC(=O)Nc1ccc(N2N=C(C)C(N=Nc3ccccc3)C2=O)cc1` (configuration not stated), for which the Potency is 11.3 µM (active).

As for `Cc1cc(C)n(-c2nc(SCCN(C)C)c3c4c(sc3n2)COC(C)(C)C4)n1`, the Potency result was “inactive”.

As to `COc1ccc2nc(SCC(=O)Nc3ccc4c(c3)CCC4)[nH]c2c1`, the Potency result was “inactive”.

Regarding `COc1ccccc1CNC(=O)Cn1cc([N+](=O)[O-])ccc1=O`, the Potency result was “inactive”.
